Test [1] in a line: qHTS assay to identify small molecule antagonists of the glucocorticoid receptor (GR) signaling pathway - cell viability counter screen (AID 720693; note: nearly all actives have a fitted effect of over 55% in size). (qHTS replaces the single test concentration by a dilution series.)
Test [2] is described as follows: qHTS assay for identifying genotoxic compounds that show differential cytotoxicity against isogenic chicken DT40 cell lines with known DNA damage response pathways - Rad54/Ku70 mutant cell line (AID 743015). Note: nearly all actives have a fitted effect of over 60% in size.
Test [3] is described as follows: qHTS assay to identify small molecule antagonists of the androgen receptor (AR) signaling pathway - cell viability counter screen (AID 743033; note: nearly all actives have a fitted effect of over 45% in size).
Test [4] can be described thus: qHTS assay to identify small molecule antagonists of the androgen receptor (AR) signaling pathway using the MDA cell line - cell viability counter screen (AID 743041; note: nearly all actives have a fitted effect of over 45% in size). The method, boiled down: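 Cells were plated at 3,000 per well and left 5 h. Compounds in DMSO were then pinned in, followed by R1881. After 16 h at 37C, CellTiter-Fluor fluorescence gave viability.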

A short description of test [5]: qHTS assay to identify small molecule antagonists of the thyroid receptor (TR) signaling pathway - cell viability counter screen (AID 743064). Note: nearly all actives have a fitted effect of over 50% in size. The gist of the method: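 GH3.TRE-Luc cells, 4 h pre-plating; cpd + T3 1 nM final; 37 °C 23.5 h; CellTiter-Fluor 30 min; fluorescence read.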
Test [6] in a line: qHTS assay to identify small molecule antagonists of the thyroid receptor (TR) signaling pathway (AID 743065). Note: series mostly up to about 70 µM; nearly all actives have a fitted effect of over 55% in size. The method, boiled down: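 Antagonism measured as loss of luciferase signal in GH3 cells stably carrying a TRE-luciferase reporter, co-treated with compound and T3 (1 nM final) for 23.5 h at 37 C. Viability was read in the same well by CellTiter-Fluor.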
Test [7] deals with thyroid hormone receptor (rat, GH3 cells). Put plainly: qHTS assay to identify small molecule agonists of the thyroid receptor (TR) signaling pathway (AID 743066; calls by dose curve; note: potency is the fitted concentration of half-maximal effect).
Test [8] addresses Estrogen receptor (Homo sapiens) (UniProt P03372). Put plainly: qHTS assay to identify small molecule antagonists of the estrogen receptor alpha (ER-alpha) signaling pathway (AID 743069; active = well fitted curve in the direction sought with a large enough effect in the signal ratio in the repeat runs, not every such curve was filed as active; the % refers to the signal ratio). The method, boiled down: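 ER-alpha-UAS-bla GripTite HEK293 line; 2% charcoal-stripped FBS overnight; plated, 4 hr 37C/5% CO2; cpd in DMSO + 17beta-estradiol, 18 hr 37C; LiveBLAzer B/G FRET substrate 2 hr RT; fluorescence intensity.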

A short description of test [9]: qHTS assay to identify small molecule antagonists of the estrogen receptor alpha (ER-alpha) signaling pathway - cell viability counter screen (AID 743074; calls by dose curve;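 note: HEK293 cells carrying ER-alpha-UAS-bla reporter stimulated with 17beta-estradiol; nearly all actives have a fitted effect of over 45% in size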).
Test [10] addresses Estrogen receptor (Homo sapiens) (UniProt P03372). Kind of test: qHTS assay to identify small molecule agonists of the estrogen receptor alpha (ER-alpha) signaling pathway (AID 743075; calls by dose curve;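 note: HEK293 GripTite cells with ER-alpha and UAS-driven beta-lactamase reporter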; note: potency is the fitted concentration of half-maximal effect).
Test [11] has the same target. Kind of test: qHTS assay to identify small molecule agonists of the estrogen receptor alpha (ER-alpha) signaling pathway using the BG1 cell line (AID 743079). Note: nearly all actives have a fitted effect of over 20% in size. Note: potency is the fitted concentration of half-maximal effect.
Test [12] can be described thus: qHTS assay to identify small molecule antagonists of the estrogen receptor alpha (ER-alpha) signaling pathway using the BG1 cell line (AID 743080; calls by dose curve; note: series mostly up to about 70 µM; nearly all actives have a fitted effect of over 25% in size). The gist of the method: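 Antagonist mode: compounds in DMSO were pinned onto BG1-Luc-4E2 cells alongside 17beta-estradiol agonist, incubated 21.5 h, and ERE-driven luciferase measured with ONE-Glo. Cytotoxicity was multiplexed using CellTiter-Fluor fluorescence.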

Test [13] in a line: qHTS assay to identify small molecule antagonists of the estrogen receptor alpha (ER-alpha) signaling pathway using the BG1 cell line - cell viability counter screen (AID 743081).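 Note: compound given together with 17beta-estradiol as the ER stimulus; series mostly up to about 70 µM; nearly all actives have a fitted effect of over 45% in size.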
Test [14] has as its target Aromatase (Homo sapiens) (UniProt P11511). Put plainly: qHTS assay to identify aromatase inhibitors (AID 743083). Note: series mostly up to about 70 µM; nearly all actives have a fitted effect of over 55% in size.
Test [15] can be described thus: qHTS assay for identifying genotoxic compounds that show differential cytotoxicity against isogenic chicken DT40 cell lines with known DNA damage response pathways - Rev3 mutant cell line (AID 743014). Note: nearly all actives have a fitted effect of over 55% in size. Note: potency is the fitted concentration of half-maximal effect.
Test [16] can be described thus: qHTS assay for identifying genotoxic compounds that show differential cytotoxicity against isogenic chicken DT40 cell lines with known DNA damage response pathways - wild type cell line (AID 743012). Note: nearly all actives have a fitted effect of over 60% in size. The gist of the method: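 Wild type DT40, 300 cells/well, ~0.5 h settle at 37 C/5% CO2; compounds in DMSO added by pintool; 40 h at 37 C/5% CO2; CellTiter-Glo, 30 min RT; luminescence.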

For test [17], the target named is Androgen receptor (Homo sapiens) (UniProt P10275). Kind of test: qHTS assay to identify small molecule agonists of the androgen receptor (AR) signaling pathway (AID 743036; active = well fitted activation curve with a large enough effect in the signal ratio in the repeat runs, with a control signal flat, not every such curve was filed as active; the % refers to the signal ratio). The method, boiled down:
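AR-bla HEK293 cells, 2,000/well; 4 h preincubation 37C/5% CO2; compound (DMSO) 16 h at 37C; LiveBLAzer B/G FRET substrate 2 h RT; fluorescence intensity read-out.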

Test [18] shares this target. Put plainly: qHTS assay to identify small molecule agonists of the androgen receptor (AR) signaling pathway using the MDA cell line (AID 743040; note: nearly all actives have a fitted effect of over 20% in size). The gist of the method:
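Cells plated, 5 h at 37C/0% CO2; compound or DMSO pinned; 16 h at 37C; ONE-Glo added; luminescence measured after 30 min at room temperature. Reporter line: MDA-kb2 with MMTV-luciferase responsive to AR and GR.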

Test [19] shares this target. Kind of test: qHTS assay to identify small molecule antagonists of the androgen receptor (AR) signaling pathway using the MDA cell line (AID 743042; note: nearly all actives have a fitted effect of over 55% in size). The gist of the method: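 Antagonist mode: compounds plus R1881 agonist added to MDA-kb2 AR-luc cells, incubated 16 h at 37C. Luciferase reporter luminescence quantified, with multiplexed CellTiter-Fluor readout for cell viability.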

The target is the same in test [20]. Kind of test: qHTS assay to identify small molecule antagonists of the androgen receptor (AR) signaling pathway (AID 743035; active = well fitted inhibition curve with a large enough effect in the signal ratio in the repeat runs, not every such curve was filed as active; the % refers to the signal ratio). The method, boiled down: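 Fluorescence from a beta-lactamase FRET substrate (LiveBLAzer B/G, 2 h, room temperature) measured inhibition of R1881-stimulated signaling in GeneBLAzer AR-UAS-bla HEK293 cells exposed to compound for 16 h at 37C.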

Records with an inconclusive call do not appear. Activity calls are given as the source filed them. Unless noted, calls come from the whole dose curve; as a rule, active = well fitted curve in the direction sought with a large enough effect in the repeat runs; inconclusive = weak or mixed curves; inactive = no such curve, though single readings can be large; an effect the other way counts as inactive or inconclusive.

We go through 13 compounds from PubChem BioAssay (Tox21).

Sequence of Aromatase (Homo sapiens) (P11511 whole entry, looked up): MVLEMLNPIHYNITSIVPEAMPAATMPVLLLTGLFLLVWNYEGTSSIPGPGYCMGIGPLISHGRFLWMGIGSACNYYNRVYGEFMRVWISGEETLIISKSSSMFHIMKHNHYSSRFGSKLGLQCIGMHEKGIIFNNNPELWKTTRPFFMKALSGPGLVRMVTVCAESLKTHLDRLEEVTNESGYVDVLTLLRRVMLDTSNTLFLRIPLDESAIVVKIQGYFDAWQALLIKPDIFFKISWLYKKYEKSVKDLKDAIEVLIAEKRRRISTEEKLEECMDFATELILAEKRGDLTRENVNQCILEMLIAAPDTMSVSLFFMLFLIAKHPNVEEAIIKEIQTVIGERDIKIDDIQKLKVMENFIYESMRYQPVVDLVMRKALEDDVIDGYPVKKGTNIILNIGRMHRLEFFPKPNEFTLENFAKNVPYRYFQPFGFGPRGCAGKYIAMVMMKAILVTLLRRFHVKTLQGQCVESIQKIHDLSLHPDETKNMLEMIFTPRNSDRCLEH
Sequence of Estrogen receptor (Homo sapiens) (P03372 whole entry, looked up): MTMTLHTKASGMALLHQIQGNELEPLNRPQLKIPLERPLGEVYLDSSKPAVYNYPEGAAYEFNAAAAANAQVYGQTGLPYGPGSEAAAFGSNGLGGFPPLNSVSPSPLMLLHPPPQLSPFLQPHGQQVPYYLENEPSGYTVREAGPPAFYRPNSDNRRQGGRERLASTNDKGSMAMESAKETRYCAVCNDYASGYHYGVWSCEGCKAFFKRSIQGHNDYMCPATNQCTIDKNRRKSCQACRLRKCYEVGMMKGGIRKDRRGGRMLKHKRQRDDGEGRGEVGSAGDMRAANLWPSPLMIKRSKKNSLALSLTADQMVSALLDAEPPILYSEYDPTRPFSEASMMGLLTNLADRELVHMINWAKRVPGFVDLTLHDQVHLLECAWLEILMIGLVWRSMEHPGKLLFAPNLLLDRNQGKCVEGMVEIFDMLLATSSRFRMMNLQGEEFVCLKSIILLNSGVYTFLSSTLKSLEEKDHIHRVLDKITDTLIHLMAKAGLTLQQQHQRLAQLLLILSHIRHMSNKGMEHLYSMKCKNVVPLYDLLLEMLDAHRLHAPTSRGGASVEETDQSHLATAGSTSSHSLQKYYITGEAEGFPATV
Sequence of Androgen receptor (Homo sapiens) (P10275 whole entry, looked up): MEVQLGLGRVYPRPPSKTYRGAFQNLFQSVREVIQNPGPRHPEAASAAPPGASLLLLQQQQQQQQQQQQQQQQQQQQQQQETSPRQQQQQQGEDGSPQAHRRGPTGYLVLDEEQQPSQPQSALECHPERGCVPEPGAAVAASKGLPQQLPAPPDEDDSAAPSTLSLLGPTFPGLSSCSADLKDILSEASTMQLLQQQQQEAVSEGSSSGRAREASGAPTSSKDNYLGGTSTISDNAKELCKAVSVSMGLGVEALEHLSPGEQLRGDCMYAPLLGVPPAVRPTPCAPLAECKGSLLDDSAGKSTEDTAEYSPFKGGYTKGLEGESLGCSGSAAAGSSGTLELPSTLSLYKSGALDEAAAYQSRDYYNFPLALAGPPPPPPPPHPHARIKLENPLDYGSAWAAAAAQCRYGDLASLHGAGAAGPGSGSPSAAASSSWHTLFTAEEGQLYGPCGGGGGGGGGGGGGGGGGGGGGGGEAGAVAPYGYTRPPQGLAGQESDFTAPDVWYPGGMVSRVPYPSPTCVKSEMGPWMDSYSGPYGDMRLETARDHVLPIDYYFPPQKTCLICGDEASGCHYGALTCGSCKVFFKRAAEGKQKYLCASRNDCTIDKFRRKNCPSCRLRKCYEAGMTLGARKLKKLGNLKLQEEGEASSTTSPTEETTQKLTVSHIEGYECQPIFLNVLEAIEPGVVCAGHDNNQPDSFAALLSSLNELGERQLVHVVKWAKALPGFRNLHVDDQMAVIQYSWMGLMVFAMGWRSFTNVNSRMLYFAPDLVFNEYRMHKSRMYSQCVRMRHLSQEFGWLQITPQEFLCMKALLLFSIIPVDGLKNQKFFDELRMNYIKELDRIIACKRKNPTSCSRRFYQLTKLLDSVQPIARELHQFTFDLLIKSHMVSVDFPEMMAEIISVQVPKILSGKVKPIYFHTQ

As for `CCN(Cc1cccc(S(=O)(=O)O)c1)c1ccccc1`, the Potency entry in test [1], in test [2], in test [5], in test [6], in [7] and in test [8] was “inactive” throughout. Further, the Potency result in test [9], in test [10] and in [11] was “inactive” throughout. In addition, the compound was called inactive in [3], in test [4], in [12], in test [13] and in test [14].

Consider `C=C[Si](C)(C)O[Si](C)(C)C=C`, for which the Potency result in [1], in [2], in [7], in [8], in test [9] and in [10] was “inactive” each time. Moreover, the Potency entry in [11] is “inactive”. Also, the compound was classed as inactive in test [3], in [4], in test [12], in test [13] and in test [14].

For `CC(Cl)COP(=O)(OCC(C)Cl)OCC(C)Cl` (stereo unspecified), the Potency result in [1], in [7], in [8], in test [9], in [10] and in test [11] was “inactive” throughout. The Potency in test [15] is 54.2 µM (active). The result in test [3], in [4], in [12], in test [13] and in [14] was inactive.

As for `O=CN1CCOCC1`, the Potency entry in test [16], in [15], in test [2], in [6], in [7] and in test [8] was “inactive” throughout. In addition, the Potency result in [9], in [10] and in test [11] was “inactive” throughout. The outcome in test [3], in test [17], in test [18], in test [4], in test [19] and in [12] was inactive. The result in [13] and in test [14] was inactive.

On to `CCCCCCCCCCCCC1CO1` (stereo unspecified), for which the Potency entry in test [1], in [5], in [6], in test [7], in test [8] and in test [9] was “inactive” in each case. For the same compound, the Potency entry in [10] and in [11] was “inactive” in each case. Besides, the compound was called inactive in test [4], in [12], in test [13] and in test [14].

On to `CCOC(=O)CC(CC(=O)OCC)(OC(C)=O)C(=O)OCC`, for which the Potency entry in test [1], in test [2], in [5], in test [6], in [7] and in test [9] was “inactive” in each case. Also, the compound was called inactive in test [3], in test [4], in test [13] and in [14].

With `C=C(C)C(=O)OC1CC(C)CC(C)(C)C1` (stereo unspecified), the Potency result in test [16], in test [15], in test [2], in test [5], in test [6] and in test [7] was “inactive” throughout. For the same compound, the Potency entry in test [9] is “inactive”. The compound was called inactive in test [3], in test [4], in [13] and in test [14].

For the compound `O=C(Oc1ccccc1C(=O)O)c1ccccc1O`, the Potency entry in [1], in test [2], in test [5], in test [6], in test [7] and in test [8] was “inactive” in each case. Besides, the Potency entry in [9] and in [10] was “inactive” each time. Further, the compound was classed as inactive in test [3], in test [4], in [12], in test [13] and in [14]. For the same compound, the Potency in test [11] was 26.6 µM (active).

Consider `CCCOC(=O)CCCCC(=O)OCCC`, for which the Potency entry in test [1], in test [2], in test [5], in test [6], in test [7] and in test [8] was “inactive” each time. In addition, the Potency result in test [9], in [10] and in [11] was “inactive” each time. In addition, the call in test [4], in [12] and in [14] was inactive.

Turning to `O=C1c2ccccc2-c2ccccc21`, the Potency result in test [1], in test [2], in [20], in test [5], in [6] and in [7] was “inactive” each time. Besides, the Potency result in test [9] was “inactive”. In addition, the outcome in [3], in [17], in test [18], in [4], in [19] and in [13] was inactive. Further, the result in test [14] was inactive.

As for `Cc1oc(=O)oc1CN1CCN(c2cc3c(cc2F)c(=O)c(C(=O)O)c2n3C(C)S2)CC1` (stereo unspecified), the Potency entry in test [1], in [7] and in [9] was “inactive” in each case. Further, the outcome in test [3], in test [4], in test [12], in test [13] and in [14] was inactive. The Potency in test [10] was 23.9 µM [activator] (active); in test [11], 8.41 µM (active).

`CCCCCCCCCCC`: the Potency result in [16], in [15], in [2], in [20], in test [5] and in test [6] was “inactive” each time. Besides, the Potency result in test [8], in test [9], in [10] and in test [11] was “inactive” each time. Moreover, the outcome in test [3], in [17], in test [18], in [4], in test [19] and in test [12] was inactive. Besides, the call in test [13] and in test [14] was inactive. Further, the Potency in test [7] was 54.5 µM (active).

On to `CCOc1ccc(NC(=O)OC(C)C)cc1OCC`, for which the Potency entry in test [1], in test [6], in test [7] and in test [9] was “inactive” throughout. In addition, in test [15], the Potency is 61.1 µM (active). Moreover, the result in test [3], in test [4], in [13] and in [14] was inactive.
